Experimental data reported in PubChem BioAssay AID1159580 (chemical genetic matrix, 2015).
The whole screen tested about 5,500 compounds, of which about 2,000 (36%) were called active. Roughly 18% stayed inconclusive and do not appear here. Cut-off read from the data, not from the text of the source: active = normalized growth mostly below about 0.91 (no sharp cut-off); inconclusive = no clear call, values can overlap the other calls; inactive = mostly above about 0.92. The list shows a part of the results.

Test: chemical genetic growth profiling, strain panel (AID 1159580);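 note: tested at 20 µM; growth read once vehicle control cultures reached saturation at 30 °C; 1 = growth at the plate median or of vehicle wells; lower values mean less growth of the strain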
Conditions: growth OD

Measured: normalized growth

CCOc1nc2cccc(C(=O)OC(C)OC(=O)OC3CCCCC3)c2n1Cc1ccc(-c2ccccc2-c2nn[nH]n2)cc1 (configuration not stated)
inactive: S. cerevisiae deletion strains, locus YJR075W, strain HOC1, active compounds read low 0.989 | S. cerevisiae deletion strains, locus YKL009W, strain mrt4, active compounds read low 1.1 | S. cerevisiae deletion strains, locus YKL068W, active compounds read low 0.997 | S. cerevisiae deletion strains, locus YKL085W, strain MDH1 (second series), active compounds read low 0.994 | S. cerevisiae deletion strains, locus YKL085W, strain MDH1, active compounds read low 0.994 | S. cerevisiae deletion strains, locus YKL160W, strain elf1, active compounds read low 1.02 | S. cerevisiae deletion strains, locus YKL190W, strain CNB1, active compounds read low 0.999 | S. cerevisiae deletion strains, locus YKR001C, strain vps1, active compounds read low 0.963 | S. cerevisiae deletion strains, locus YKR026C, strain gcn3, active compounds read low 1.03 | S. cerevisiae deletion strains, locus YKR091W, strain srl3, active compounds read low 1.02 | S. cerevisiae deletion strains, locus YLL001W, strain dnm1, active compounds read low 1.03 | S. cerevisiae deletion strains, locus YLL026W, active compounds read low 1.01 | S. cerevisiae deletion strains, locus YLL041C, strain sdh2, active compounds read low 1.01 | S. cerevisiae deletion strains, locus YLR027C, strain aat2, active compounds read low 1.02 | S. cerevisiae deletion strains, locus YLR039C, strain RIC1, active compounds read low 0.815 | S. cerevisiae deletion strains, locus YLR058C, strain SHM2, active compounds read low 1.01 | S. cerevisiae deletion strains, locus YLR102C, strain apc9, active compounds read low 0.998 | S. cerevisiae deletion strains, locus YLR113W, strain HOG1, active compounds read low 1.03 | S. cerevisiae deletion strains, locus YLR221C, strain rsa3, active compounds read low 1.01 | S. cerevisiae deletion strains, locus YLR258W, strain gsy2, active compounds read low 1.02 | S. cerevisiae deletion strains, locus YLR262C, strain YPT6, active compounds read low 0.797 | S. cerevisiae deletion strains, locus YLR268W, strain sec22, active compounds read low 0.981 | S. cerevisiae deletion strains, locus YLR320W, strain mms22, active compounds read low 0.999 | S. cerevisiae deletion strains, locus YLR330W, strain CHS5, active compounds read low 1 | S. cerevisiae deletion strains, locus YLR342W, strain FKS1 (second series), active compounds read low 0.862 | S. cerevisiae deletion strains, locus YLR342W, strain FKS1, active compounds read low 1.02 | S. cerevisiae deletion strains, locus YLR357W, strain rsc2, active compounds read low 1.07 | S. cerevisiae deletion strains, locus YLR370C, strain arc18, active compounds read low 1.02 | S. cerevisiae deletion strains, locus YLR371W, strain rom2, active compounds read low 0.997 | S. cerevisiae deletion strains, locus YLR384C, strain iki3, active compounds read low 1.01 | S. cerevisiae deletion strains, locus YLR418C, strain cdc73, active compounds read low 0.959 | S. cerevisiae deletion strains, locus YML016C, strain PPZ1, active compounds read low 1.01 | S. cerevisiae deletion strains, locus YML032C, strain rad52, active compounds read low 1 | S. cerevisiae deletion strains, locus YML120C, strain ndi1, active compounds read low 1.04 | S. cerevisiae deletion strains, locus YML124C, strain tub3, active compounds read low 1 | S. cerevisiae deletion strains, locus YMR058W, strain fet3, active compounds read low 1.02 | S. cerevisiae deletion strains, locus YMR078C, strain ctf18, active compounds read low 1.01 | S. cerevisiae deletion strains, locus YMR125W, strain sto1, active compounds read low 1.06 | S. cerevisiae deletion strains, locus YMR129W, active compounds read low 1.03 | S. cerevisiae deletion strains, locus YMR205C, strain PFK2, active compounds read low 0.99 | S. cerevisiae deletion strains, locus YMR223W, strain ubp8, active compounds read low 0.984 | S. cerevisiae deletion strains, locus YMR231W, strain pep5, active compounds read low 1.02 | S. cerevisiae deletion strains, locus YMR263W, strain SAP30, active compounds read low 1 | S. cerevisiae deletion strains, locus YMR307W, strain GAS1, active compounds read low 0.734 | S. cerevisiae deletion strains, locus YNL067W, strain RPL9B, active compounds read low 0.992 | S. cerevisiae deletion strains, locus YNL071W, strain lat1, active compounds read low 1.02 | S. cerevisiae deletion strains, locus YNL128W, strain TEP1, active compounds read low 0.995 | S. cerevisiae deletion strains, locus YNL153C, strain GIM3, active compounds read low 1 | S. cerevisiae deletion strains, locus YNL183C, strain NPR1, active compounds read low 0.968 | S. cerevisiae deletion strains, locus YNL209W, strain ssb2, active compounds read low 1 | S. cerevisiae deletion strains, locus YNL233W, strain BNI4, active compounds read low 0.999 | S. cerevisiae deletion strains, locus YNL248C, strain rpa49, active compounds read low 1.02 | S. cerevisiae deletion strains, locus YNL250W, strain rad50, active compounds read low 0.991 | S. cerevisiae deletion strains, locus YNL271C, strain bni1, active compounds read low 1 | S. cerevisiae deletion strains, locus YNL298W, strain CLA4, active compounds read low 1 | S. cerevisiae deletion strains, locus YNL307C, strain MCK1, active compounds read low 0.995 | S. cerevisiae deletion strains, locus YNL322C, strain KRE1 (second series), active compounds read low 1.03 | S. cerevisiae deletion strains, locus YNL322C, strain KRE1, active compounds read low 1 | S. cerevisiae deletion strains, locus YNR049C, strain mso1, active compounds read low 1.04 | S. cerevisiae deletion strains, locus YNR052C, strain pop2, active compounds read low 1 | S. cerevisiae deletion strains, locus YOL006C, strain TOP1, active compounds read low 0.763 | S. cerevisiae deletion strains, locus YOL012C, strain htz1 0.976 | S. cerevisiae deletion strains, locus YOL147C, strain pex11, active compounds read low 1 | S. cerevisiae deletion strains, locus YOR001W, strain rrp6, active compounds read low 1.02 | S. cerevisiae deletion strains, locus YOR061W, strain CKA2, active compounds read low 1 | S. cerevisiae deletion strains, locus YOR069W, strain VPS5, active compounds read low 1 | S. cerevisiae deletion strains, locus YOR070C, strain gyp1, active compounds read low 1 | S. cerevisiae deletion strains, locus YOR080W, strain dia2, active compounds read low 1.02 | S. cerevisiae deletion strains, locus YOR083W, strain WHI5, active compounds read low 1.01 | S. cerevisiae deletion strains, locus YOR106W, strain vam3, active compounds read low 0.983 | S. cerevisiae deletion strains, locus YOR136W, strain idh2, active compounds read low 0.984 | S. cerevisiae deletion strains, locus YOR144C, strain elg1, active compounds read low 0.993 | S. cerevisiae deletion strains, locus YOR184W, strain ser1, active compounds read low 0.952 | S. cerevisiae deletion strains, locus YOR231W, strain MKK1, active compounds read low 0.998 | S. cerevisiae deletion strains, locus YOR265W, strain rbl2, active compounds read low 1.02 | S. cerevisiae deletion strains, locus YOR270C, strain vph1, active compounds read low 1.04 | S. cerevisiae deletion strains, locus YOR290C, strain snf2, active compounds read low 1.02 | S. cerevisiae deletion strains, locus YOR316C, strain cot1, active compounds read low 0.996 | S. cerevisiae deletion strains, locus YPL051W, strain arl3, active compounds read low 0.999 | S. cerevisiae deletion strains, locus YPL055C, strain LGE1, active compounds read low 0.988 | S. cerevisiae deletion strains, locus YPL078C, strain atp4, active compounds read low 1.05 | S. cerevisiae deletion strains, locus YPL106C, strain sse1, active compounds read low 0.993 | S. cerevisiae deletion strains, locus YPL240C, strain hsp82, active compounds read low 1.01 | S. cerevisiae deletion strains, locus YPL241C, strain CIN2, active compounds read low 1 | S. cerevisiae deletion strains, locus YPL256C, strain CLN2, active compounds read low 0.961 | S. cerevisiae deletion strains, locus YPR119W, strain clb2, active compounds read low 0.992 | S. cerevisiae deletion strains, locus YPR141C, strain kar3, active compounds read low 0.998 | S. cerevisiae deletion strains, locus YPR163C, strain tif3, active compounds read low 0.99 | S. cerevisiae deletion strains, locus YPR167C, strain met16, active compounds read low 1 | S. cerevisiae deletion strains, strain wtn01, active compounds read low 0.989 | S. cerevisiae strains, strain wild type, active compounds read low 0.997
active: S. cerevisiae deletion strains, locus YLR262C, strain YPT6 (second series), active compounds read low 0.826
